# This is one part of a sample in which hits are shown more often than they occur.
# PI4K2A block: inhibitors of human PI4K2A | Q9BTU6 | purified PI4K2A, ADP-Glo luminescence, 1 h; active compounds read low | activity change, negative = inhibition, % at 76.9 µM | hit rate 0.13% among 420,000 | AID 1346378; in the data active = activity change below about -50%; inconclusive = mostly about -30% to -49%;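 note: -100% = wells without enzyme as full effect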
#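 Compounds are screened against recombinant PI4K2A using PI as substrate and ATP, the latter dispensed at 300 microM. Reactions run one hour at ambient temperature before ADP-Glo detection; full inhibition defined by wells lacking enzyme.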
# PI5P4K alpha inh: blocks human PI5P4K alpha kinase activity; PI5P4Kalpha enzyme, ADP-Glo luminescence, 60 min; active compounds read low; max response, %; hit rate 1.2% among 330,000; active = max response of -50% or lower; inconclusive = between -30% and -50%; inactive = -30% or higher; note: value at the top dose of about 77 µM
# Target sequence (P48426 whole entry, looked up): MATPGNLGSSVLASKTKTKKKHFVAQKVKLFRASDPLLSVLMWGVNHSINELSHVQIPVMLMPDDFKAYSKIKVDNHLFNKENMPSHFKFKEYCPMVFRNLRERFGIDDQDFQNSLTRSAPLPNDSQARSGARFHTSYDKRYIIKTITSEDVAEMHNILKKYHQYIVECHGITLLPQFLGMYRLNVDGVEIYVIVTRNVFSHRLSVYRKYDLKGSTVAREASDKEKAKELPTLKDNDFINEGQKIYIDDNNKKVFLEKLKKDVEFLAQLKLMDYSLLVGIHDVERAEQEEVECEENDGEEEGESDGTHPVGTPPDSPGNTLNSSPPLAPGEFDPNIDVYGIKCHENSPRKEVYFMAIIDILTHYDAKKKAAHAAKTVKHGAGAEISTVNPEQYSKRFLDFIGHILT
#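 ADP-Glo luminescence end-point read after a 60 min room-temperature kinase reaction of PI5P4Kalpha plus substrate, initiated with ATP at 5 microM final. Buffer: 0.038 M HEPES pH 7.4, EGTA, 0.1% CHAPS, 5% DMSO.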
# Pin1 inhibitor: human Pin1 inhibition. Q13526. hit rate 0.009% among 390,000. Pin1 FP peptide displacement, HiFluor488, 10 min. Potency, µM (titrated, usually from 115 µM), without a hit: at the highest dose activity, negative = inhibition, most hits filed as inhibitors; active = well fitted inhibition curve with a large enough effect in the polarisation, with a control signal flat, not every such curve was filed as active; inconclusive = small, poorly fitted or top-dose-only effect, or effect the other way, or a change in a side signal; inactive = no such curve, though single readings can be large or run the other way; the % refers to the polarisation; note: potency is the fitted concentration of half-maximal effect
# Target sequence (Q13526 whole entry, looked up): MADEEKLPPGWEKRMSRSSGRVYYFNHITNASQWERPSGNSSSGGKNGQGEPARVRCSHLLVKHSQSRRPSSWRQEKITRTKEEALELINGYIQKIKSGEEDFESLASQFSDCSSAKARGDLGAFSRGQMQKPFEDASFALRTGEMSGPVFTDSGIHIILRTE
# PGK inhibitor: T. brucei PGK inhibition; P07378; Potency, µM (titrated, usually from 57.5 µM), for inactives: top-dose activity change, negative = inhibition, usual class: inhibitors; PGK/GAPDH coupled, Kinase-Glo luminescence, 60 min; hit rate 0.043% among 380,000; active = well fitted inhibition curve with a large enough effect; inconclusive = small, poorly fitted or top-dose-only effect; inactive = no such curve, though single readings can be large or run the other way; note: potency is the fitted concentration of half-maximal effect; nearly all actives have a fitted effect of over 60% in size
#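 Luminescent ATP detection (Kinase-Glo Plus) follows a 60-minute room-temperature incubation, with wells lacking PGK as controls. Buffer: 100 mM TEA (pH 7.6), 5 mM MgCl2, 0.01% Tween-20. Coupling enzyme GAPDH (100 nM final) supplies unstable 1,3-BPG in-well.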
# * marks the source's active call; other numbers are inactive results; i = inactive; ? = inconclusive; / = no result given. Unless noted, % is set by controls: 0 for no effect and ±100 for the full control effect.
SMILES,PI4K2A block,PI5P4K alpha inh,Pin1 inhibitor,PGK inhibitor
CCOC(=O)[C@]12CCCC=C1N(Cc1ccccc1)C(=O)[C@H](CC(=O)NCCCCc1ccccc1)C2,1,6,/,/
COc1cccc(/C=C/c2[nH]c(=O)[nH]c(=O)c2[N+](=O)[O-])c1O,-9,-90*,-1%,0%
O=C(NCc1ccccc1)C(c1ccncc1)n1c(=O)c(-c2ccco2)nc2ccccc21 (centres undefined),-6,?,/,/
CC1=C(C)CS(=O)N(S(=O)(=O)c2ccccc2)C1 (centres undefined),-13,/,5%,-9%
O=C(Sc1n[nH]c(=O)[nH]c1=O)c1ccccc1,-10,-74*,-4%,-4%
COc1cc(OC)cc(-c2nnc3n2N=C(c2ccc(OC)cc2OC)CS3)c1,/,/,24%,/
COc1cc2c(cc1OC)CN(CC(=O)Nc1ccc(F)cc1)C(C(=O)O)C2 (centres undefined),8,2,16%,2%
N#Cc1cc2nc(O)c(O)nc2cc1[N+](=O)[O-],-2,-57*,-12%,-5%
Cc1cc2c(s1)c1cnn(Cc3ccc(-n4cncn4)cc3)c(=O)c1n2C,/,/,-1%,/
O=C1C2C(C(=O)N1/N=C/c1cc([N+](=O)[O-])c(O)cc1O)C1C=CC2C12CC2 (centres undefined),-7,-74*,-12%,-28%
Cc1[nH]c2ccccc2c1/C=C/c1nc2ccccc2c(=O)[nH]1,-8,-63*,59%,2%
Cc1cccc(C(=O)Nc2sc(C(=O)N3CCCC3)c(C)c2C#N)c1,-75*,0,5%,-4%
CC1(C)OC(=O)C(=Cc2ccc(-c3ccc(S(N)(=O)=O)cc3)o2)C(=O)O1,-17,-59*,-11%,-9%
CCOCCCNC(=O)/C(C#N)=C/c1ccc(Cl)c([N+](=O)[O-])c1,9,-3,-2%,-6%
CO[C@@H]1[C@@H](O[C@@H]2O[C@H](C)[C@@H](O[C@H]3C[C@@](C)(O)[C@@H](O)[C@H](C)O3)[C@H](N(C)C)[C@H]2O)[C@@H](CC=O)C[C@@H](C)[C@@H](O[C@@H]2CC[C@H](N(C)C)[C@@H](C)O2)/C=C/C=C/C[C@@H](C)OC(=O)C[C@H]1OC(C)=O,-2,/,/,/
CCOc1ccc(-c2cc(N3C(=O)Nc4ccccc4N3O)n[nH]2)cc1,0,1,1%,-7%
Cc1[nH][nH]c(=O)c1N=Nc1ccc(Cl)cc1,-7,-3,-7%,2%
Cc1ccc(/C=C/C(=O)O)cc1S(=O)(=O)N(C)CCO,0,-64*,0%,i
COc1cccc(Nc2nc3ccc(OC)cc3s2)c1,7,4,-14%,2%
COc1cc2c(O)cc(C(=O)O)c(-c3cc(OC)c(OC)c(OC)c3)c2cc1OC,-2,0,-8%,-8%
C/C(=N\NC(=S)Nc1ccc(C(C)C)cc1)c1ccc2c(c1)OCO2,-1,2,1%,-5%
Cc1ccc(S(=O)c2ccc([N+](=O)[O-])c3nonc23)cc1 (centres undefined),-17,-100*,/,-18%
Nc1ccc(N2CCCCC2)c2nonc12,-54*,-14,/,?
Cc1ccc(CNc2ncnc3ccc(-c4ccc5c(c4)OCO5)cc23)o1,/,/,24%,/
O=C1CC(=O)N(Cc2ccco2)C(=O)N1,?,/,?,5µM*
SMILES,PI4K2A block,PI5P4K alpha inh,Pin1 inhibitor,PGK inhibitor
O=C1/C(=C/c2ccc(O)c(O)c2)SC(=S)N1Nc1ccccc1,-11,-61*,98%,-11%
CCCCCNC(=O)C(C1CC1)n1c(=O)c(-c2ccco2)nc2ccccc21 (centres undefined),-5,-24,/,/
O=C1NC(c2ccccn2)Nc2sc3c(c21)CCC3 (centres undefined),-1,-11,-5%,-5%
Cc1ccc(-c2[nH]nc3c2C(c2ccsc2)C(C#N)=C(N)O3)cc1 (centres undefined),-1,-52*,-3%,-3%
Cc1ccsc1C1NC(=O)c2c(sc3c2CCCC3)N1 (centres undefined),-5,-68*,-3%,-3%
CS(=O)(=O)C1=NSC2=NC(=O)/C(=C\c3cccn3-c3ccccc3Cl)C(=N)N21,-11,-95*,22%,-16%
CNc1oc(Cc2ccccc2)nc1S(=O)(=O)c1ccccc1,-17,-85*,/,0%
CCCCCCn1c(=O)c2c(ncn2C)n(C)c1=O,0,/,/,/
COc1cc(-c2c(C#N)c(N)nc3[nH]c(=S)[nH]c(=O)c23)ccc1O,-1,-67*,1%,-8%
CNC(=O)c1ccccc1Sc1ccc2c(/C=C/c3ccccn3)n[nH]c2c1,-2,/,/,/
N#CC1=C(N)NC(=S)C(C(N)=O)C1c1ccc([N+](=O)[O-])cc1 (centres undefined),-4,-56*,3%,5%
COc1cc(/C=C2\SC(c3ccc(C)cc3)=NC2=O)cc(OC)c1OC,8,/,?,/
C=C1c2cccc(O)c2C(O)=C2C(=O)[C@]3(O)C(O)=C(C(N)=O)C(=O)[C@@H](N(C)C)[C@@H]3[C@@H](O)[C@H]12,?,-58*,/,-4%
O=C(NCc1ccco1)c1cccc2c1C(=O)c1ccc(/C=C/c3ccccc3)cc1S2(=O)=O,-18,-72*,?,?
O=C1C=CC(=O)N1CCCCCCN1C(=O)C=CC1=O,4,-58*,-1%,-3%
Cc1cc(C)n2nc3nc(N4CCCCC4)nc(-c4ccco4)c3c2n1,-23,-56*,?,-4%
COC(=O)c1ccc(N2CCc3ccccc32)c([N+](=O)[O-])c1,6,-15,3%,-4%
COc1ccc(/C=C2\CCn3c2nc2cc(C(=O)O)ccc2c3=O)cc1O,-8,-54*,?,-5%
Cc1ccc(NS(=O)(=O)c2ccc(-c3ccccc3)cc2)cc1C,/,/,-12%,/
CC(=O)Oc1ccc(C(=O)Nc2cccc(C(=O)c3cccc(NC(=O)c4ccc(OC(C)=O)cc4)c3)c2)cc1,?,6,181%,-9%
O=C(CSc1nc2ccccc2c(=O)n1Cc1ccccc1)Nc1ccc(Br)cc1C(=O)O,1,-75*,?,-3%
CCOc1cc(/C=N/N=C2/NC(=O)C(CC(=O)O)S2)ccc1OCc1ccc(Cl)cc1Cl (centres undefined),-13,-63*,/,?
Oc1ccc(/C=N/N=C(c2ccccc2)c2ccccc2)c(O)c1O,-12,?,?,-18%
CC(C)Oc1cccc(-c2ccnc(N3CCC(C(N)=O)CC3)n2)c1,/,/,-1%,/
Cc1cccc(C)c1NC(=O)C(c1ccccc1F)n1c(=O)c(-c2ccco2)nc2ccccc21 (centres undefined),-7,-67*,/,/
SMILES,PI4K2A block,PI5P4K alpha inh,Pin1 inhibitor,PGK inhibitor
CCCN1CNc2c(c(=O)[nH]c(=S)n2CCc2ccc3c(c2)OCCO3)C1,/,/,-2%,/
CC1=NN2C(=N)/C(=C\c3ccc(SCc4ccccc4)o3)C(=O)N=C2S1,1,?,?,-8%
CC(=O)Nc1ccc(S(=O)(=O)N2CCCN(S(=O)(=O)c3ccc4c(c3)OCCO4)CC2)cc1,/,/,2%,/
Cc1ccc(NC2C(=O)NC(=O)NC2=O)cc1,-59*,1,7%,1%
Cc1nnc(NC(=O)C2CCN(C(=O)c3ccsc3)CC2)s1,/,/,2%,/
CCCCOC(=O)n1c(=S)oc2cc(Cl)ccc21,-15,-55*,-6%,-1%
COc1ccc2nc(N3C(=O)/C(=C/c4ccccc4)NC3=S)sc2c1,0,-63*,?,-18%
Cc1ccc2c(c1C)NC(C(=O)O)C1CC=CC21 (centres undefined),-18,/,7.6µM*,?
O=C(O)c1ccc2c(c1)S(=O)(=O)c1cc(N3CCN(c4cnccn4)CC3)ccc1C2=O,-10,-67*,/,-11%
